Inconclusive results are not listed. A call without a number means that no potency is given here. Activity calls are given as the source filed them. The call rests on the fitted dose curve; in most records, active means well fitted cell-killing curve with a large enough effect; inconclusive means small, poorly fitted or top-dose-only effect, or effect the other way; inactive means flat fitted curve, though single readings scatter. Where a SMILES comes first, the peptide text is derived from it. [ ]: non-standard residue; d: D form. pGlu = O=C1CC[C@@H](C(=O)O)N1; Thz = O=C(O)[C@@H]1CSCN1
Test system: CAOV3
Assay: Primary qHTS to identify gynecologic anti-cancer compounds using libraries of approved drugs and bioactive compounds (AID 1345084); further: nearly all actives have a fitted effect of over 55% in size
Settings: Gynecologic cancer cell panel viability, ATPlite luminescence, 48 h; series mostly up to 57.5 µM
Text: National Center for Advancing Translational Sciences [NCATS] Assay Overview: Chemotherapeutic drug responses vary from cancer to cancer and from patient to patient. These variations could be caused by a number of factors including patient genomic background, tumor mutations, tumor heterogeneity, and aspects of drug treatment. Chemotherapeutic drug resistance is also a common issue and can lead to ineffective treatment and patient death. Here we have profiled the cell killing effects of thousands of compounds to characterize the responses in three gynecological cancers, identify cancer-selective compounds, and understand the diversity of responses to these compounds from pan-cancer suppressors to single cell line selective compounds. In this assay, we screened a 7,914 compound drug library that included approved drug and bioactive compounds in six ovarian, three cervical, and […] placental cancer cell lines using the ATPlite assay for cell viability. […] The cervical cancer cell lines included HeLa, Ca Ski, and C-33 A. The placental cancer cell lines included JEG-3. HEK 293T cells were used as the control cell line to determine the selectivity index. ATPlite is a luminescence based assay reliant on the conversion of a luciferase substrate to light in the presence of ATP. As a cytotoxic compound will suppress growth and decrease the number of cells, the concentration of ATP will decrease, and less light signal will be detected in the well.
Assay Protocol Summary: 1,000 cells in 4 uL of media were dispensed into white, solid bottom 1536-well plates using a Multidrop Combi (Thermo Scientific). The Assay plates were incubated for 16 hours at 37 C with 5% CO2 in assay plates, followed by the addition of 23 nL of DMSO or drug dissolved in DMSO. Each compound was assayed in five concentrations (0.092, 0.46, 2.3, 11.5, and 57.5 uM), using the automated Wako 1536 Pin Tool workstation and incubated at 37 C with 5% CO2 48 hours. 4 uL of ATPlite, the ATP monitoring reagent, was then added to the each well of the assay plates using the Multidrop Combi reagent dispenser followed by incubation for 15 minutes at room temperature. The resulting luminescence was measured using the ViewLux plate reader.
Potency means the concentration at half of the fitted maximal effect.

Row | Compound | Potency | activity change, negative = cytotoxicity
1 | O=C(Nc1ccc2c(c1)CCN(Cc1ncn[nH]1)C2)c1ccccc1-c1ccc(C(F)(F)F)cc1 | inactive | 
2 | O=C(/C=C/c1ccccc1)NCCO | inactive | 
3 | C#C[C@]1(O)CC[C@H]2[C@@H]3CCc4cc(O)ccc4[C@H]3CC[C@@]21C | inactive | 
4 | CC1(C)S[C@@H]2[C@H](NC(=O)[C@H](N)c3ccccc3)C(=O)N2[C@H]1C(=O)O | inactive | 
5 | Clc1ccccc1-c1nc(-c2ccncc2)no1 | inactive | 
6 | CNC(=O)c1c(I)c(NC(=O)CCCCC(=O)Nc2c(I)c(C(=O)O)c(I)c(C(=O)NC)c2I)c(I)c(C(=O)O)c1I | inactive | 
7 | Nc1ccc([N+](=O)[O-])cc1O | inactive | 
8 | COc1ccc(-c2cc(=S)ss2)cc1 | inactive | 
9 | CN(CCCOc1ccc(Cc2ccccc2)cc1)CCC(=O)O | inactive | 
10 | [O-][n+]1ccccc1SSc1cccc[n+]1[O-] | 2820 nM (active) | 
11 | c1ccc2sc(SSc3nc4ccccc4s3)nc2c1 | inactive | 
12 | O=Cc1ccc(O)c(O)c1O | inactive | 
13 | CC(=O)O[C@H]1C[C@@]2(C)[C@@H](C[C@@H](O)[C@H]3[C@@]4(C)CC[C@@H](O)[C@@H](C)[C@@H]4CC[C@@]32C)/C1=C(\CCC=C(C)C)C(=O)O | inactive | 
14 | O=C(O)CC1CC(c2ccccc2)=NO1 (stereo not given) | inactive | 
15 | CC(C(=O)O)c1ccc(C(=O)c2cccs2)cc1 (stereo not given) | inactive | 
16 | CCCCCCCCCCCCCCCC(=O)OC(C)C | inactive | 
17 | CCCCCCCCCCCCOCCO | inactive | 
18 | O=C1CC[C@@H](C(=O)N2CSC[C@H]2C(=O)O)N1 ([pGlu]-[Thz]-OH) | inactive | 
19 | Nc1ccc(O)c([N+](=O)[O-])c1 | inactive | 
20 | O=C(O)c1cc(O)c(O)c(O)c1 | inactive | 

Row | Compound | Potency | activity change, negative = cytotoxicity
21 | CN1[C@@H]2CC[C@H]1CC(OC(c1ccccc1)c1ccccc1)C2 (stereo not given in full) | inactive | 
22 | Cc1cc(O)c2ccccc2c1O | inactive | 
23 | O=C(Nc1ccc(C(=O)O)c(O)c1)c1ccccc1 | inactive | 
24 | CCC1C(=O)OCC1Cc1cncn1C (stereo not given) | inactive | 
25 | O=C(O)Cc1ccc(-c2ccccc2)cc1 | inactive | 
26 | Cc1nc2ccccc2n1Cc1ccc(Cl)cc1 | inactive | 
27 | CCCCCCOc1ccccc1C(N)=O | inactive | 
28 | CCCC(=O)OC[C@@H](OC(=O)CCC)[C@@H](OC(=O)CCC)[C@H](Cn1c2nc(=O)[nH]c(=O)c-2nc2cc(C)c(C)cc21)OC(=O)CCC | inactive | 
29 | NC(=O)C(c1ccccc1)(c1ccccc1)[C@@H]1CCN(CCc2ccc3c(c2)CCO3)C1 | inactive | 
30 | CC(C)OC(=O)c1cc(C(=O)OC(C)C)cc([N+](=O)[O-])c1 | inactive | 
31 | CCOc1ccc2nc(S(N)(=O)=O)sc2c1 | inactive | 
32 | CC(C(=O)O)c1ccc2c(c1)[nH]c1ccc(Cl)cc12 (stereo not given) | inactive | 
33 | c1ccc(CCNc2nc(-c3ccccc3)cs2)cc1 | inactive | 
34 | COc1cc2c3cc1Oc1cc(ccc1O)C[C@@H]1c4c(cc(OC)c(O)c4Oc4ccc(cc4)C[C@@H]3N(C)CC2)CC[N+]1(C)C | inactive | 
35 | COC(=O)C1=C(C)NC(C)=C(C(=O)OCC(C)=O)C1c1ccccc1[N+](=O)[O-] (stereo not given) | inactive | 
36 | O=C(CS)Nc1ccccc1 | inactive | 
37 | COC(=O)[C@H]1[C@H]2C[C@@H]3c4[nH]c5cc(OC)ccc5c4CCN3C[C@H]2C[C@@H](OC(=O)/C=C/c2cc(OC)c(OC)c(OC)c2)[C@@H]1OC | inactive | 
38 | COC(=O)C1=C(C)NC(C)=C(C(=O)OCC(C)C)C1c1ccccc1[N+](=O)[O-] (stereo not given) | inactive | 
39 | O=C(O)Cc1cccc(-c2cc(CCCCCCc3ccc(O[C@H]4O[C@H](CO)[C@@H](O)[C@H](O)[C@@H]4O)c(-c4cccc(CC(=O)O)c4)c3)ccc2O[C@H]2O[C@H](CO)[C@@H](O)[C@H](O)[C@@H]2O)c1 |  | 12.9% [at 0.462 µM] (inactive)
40 | S=c1[nH]c2ccccc2s1 | inactive | 

Source: PubChem BioAssay (NCATS)
